Reference: the supplement of paper PMC11060735
Several values for one entry are separate records, joined by “and”; a condition that tells them apart may be missing. Identical values can stand only once. Counter-ions that a name gives are not always drawn. About 50 (3%) of roughly 1,800 compounds showed activity. The list comes from a sample in which actives are over-represented; it also holds similar structures and randomly drawn compounds. Values without a mark were called inactive.

Tested on: mouse p16Ink4a+/- lung fibroblasts (INKBRITE, bleomycin-injured)
Assay: percentage of GFP+ (p16Ink4a+) fibroblasts among all cells in well; higher = less depletion of p16Ink4a+ cells, active = 20 or less
Conditions: 1 µM; 3 days

Q: With `Nc1ccn([C@@H]2O[C@H](CO)[C@@H](O)[C@@H]2O)c(=O)n1` [Cytarabine] as the compound, how does the “percentage of GFP+” value read?
A: 26.8%

Q: Which “percentage of GFP+” value does the source give for `CC(=O)Oc1cc2c(s1)CCN(C(C(=O)C1CC1)c1ccccc1F)C2` (configuration not stated) [Prasugrel] here?
A: 49.3%

Q: Which “percentage of GFP+” value does the source give for `CC(C)C1CCC(C(=O)N[C@H](Cc2ccccc2)C(=O)O)CC1` (some centres not stated) [Nateglinide] here?
A: 46.5%

Q: For `O=C(/C=C/c1cccc(S(=O)(=O)Nc2ccccc2)c1)NO` [Belinostat], which “percentage of GFP+” value is on record?
A: 15.9% (active)

Q: Which “percentage of GFP+” value does the source give for `C[C@H](NC(=O)/C(C#N)=C/c1cccc(Br)n1)c1ccccc1` here?
A: 43%

Q: Which “percentage of GFP+” value does the source give for `Cc1ccc(NC(=O)c2ccc(CN3CCN(C)CC3)cc2)cc1Nc1nccc(-c2cccnc2)n1` [Imatinib, Imatinib Mesylate] here?
A: 32.5% and 39%

Q: With `O=S(=O)(c1cccc2cnccc12)N1CCCNCC1` [Fasudil Hydrochloride] as the compound, how does the “percentage of GFP+” value read?
A: 48.7%

Q: Which “percentage of GFP+” value does the source give for `O=C(O)c1cc(N=Nc2ccc(O)c(C(=O)O)c2)ccc1O` [Olsalazine] here?
A: 43.3%

Q: `O=C(/C=C\n1cnc(-c2cc(C(F)(F)F)cc(C(F)(F)F)c2)n1)NNc1cnccn1` [Selinexor (KPT-330)] was tested. Which “percentage of GFP+” value did it give?
A: 14.7% (active)

Q: For `COc1c(C)c(C(=O)c2ccc(N)c(C(=O)O)c2)n2ccccc12`, which “percentage of GFP+” value is on record?
A: 39%

Q: With `COc1ccc(S(=O)(=O)Nc2cccnc2Nc2ccc(O)cc2)cc1` as the compound, how does the “percentage of GFP+” value read?
A: 23%

Q: How did the “percentage of GFP+” value turn out when `CN1CC[C@@H](c2c(O)cc(O)c3c(=O)cc(-c4ccccc4Cl)oc23)[C@@H]1CO` was run?
A: 20.2%

Q: For `CCC(=O)Nc1cccc(Oc2nc(Nc3ccc(N4CCN(C)CC4)cc3OC)ncc2Cl)c1`, which “percentage of GFP+” value is on record?
A: 42.3%

Q: How did the “percentage of GFP+” value turn out when `CN(NC(=O)CC(=O)NN(C)C(=S)c1ccccc1)C(=S)c1ccccc1` [Elesclomol] was run?
A: 12% (active)

Q: `CN(C)CCN(Cc1ccccc1)c1ccccn1` [Tripelennamine] was tested. Which “percentage of GFP+” value did it give?
A: 45.6%

Q: For `COC1=C(OC)C(=O)C(CCCCCCCCCCO)=C(C)C1=O` [Idebenone], which “percentage of GFP+” value is on record?
A: 43.7%

Q: Which “percentage of GFP+” value does the source give for `Nc1ccccc1NC(=O)c1ccc(CNc2nccc(-c3cccnc3)n2)cc1` [Mocetinostat] here?
A: 12.6% (active)

Q: How did the “percentage of GFP+” value turn out when `COC[C@H](NC(=O)c1cnc(C)s1)C(=O)N[C@@H](COC)C(=O)N[C@@H](Cc1ccccc1)C(=O)C1(C)CO1` (some centres not stated) [Oprozomib] was run?
A: 5.21% (active)

Q: `N#CC1(c2ccc(NC(=O)c3cccnc3NCc3ccncc3)cc2)CCCC1` [Apatinib] was tested. Which “percentage of GFP+” value did it give?
A: 28%

Q: For `Cc1c(CN2CCN(C(=O)[C@H](C)O)CC2)sc2c(N3CCOCC3)nc(-c3cnc(N)nc3)nc12`, which “percentage of GFP+” value is on record?
A: 34.5%

Q: How did the “percentage of GFP+” value turn out when `CN1CCN(CCCN2c3ccccc3Sc3ccc(C(F)(F)F)cc32)CC1` [Trifluoperazine] was run?
A: 52%

Q: For `OC[C@H]1O[C@@H](n2cnc3c(O)ncnc32)[C@H](O)[C@@H]1O` [Inosine], which “percentage of GFP+” value is on record?
A: 47.7%

Q: `O=C[C@H](O)[C@@H](O)[C@H](O)[C@H](O)CO` [D-glucose] was tested. Which “percentage of GFP+” value did it give?
A: 42.5%

Q: How did the “percentage of GFP+” value turn out when `CC(C)Cc1ccc(C(C)C(=O)O)cc1` (racemic) was run?
A: 48.8%

Q: With `CC(C(=O)O)c1ccc2c(c1)[nH]c1ccc(Cl)cc12` (configuration not stated) [Carprofen] as the compound, how does the “percentage of GFP+” value read?
A: 45.4%

Q: How did the “percentage of GFP+” value turn out when `COc1cccc2c1C(=O)c1c(O)c3c(c(O)c1C2=O)C[C@@](O)(C(=O)CO)C[C@@H]3O[C@H]1C[C@H](N)[C@H](O)[C@H](C)O1` [Doxorubicin] was run?
A: 25.2%

Q: For `CC(=O)[C@]1(O)Cc2c(O)c3c(c(O)c2[C@@H](O[C@H]2C[C@H](N)[C@H](O)[C@H](C)O2)C1)C(=O)c1ccccc1C3=O` [Idarubicin, Idarubicin Hydrochloride], which “percentage of GFP+” value is on record?
A: 19.9% (active)

Q: For `O=C1c2c(O)cccc2[C@H]([C@@H]2O[C@H](CO)[C@@H](O)[C@H](O)[C@H]2O)c2cc(CO)cc(O)c21` [Aloin], which “percentage of GFP+” value is on record?
A: 20.8%

Q: How did the “percentage of GFP+” value turn out when `COc1ccc(-c2ccc3c(N4CCOCC4)nc(N4C[C@@H](C)O[C@@H](C)C4)nc3n2)cc1CO` was run?
A: 23.7%

Q: How did the “percentage of GFP+” value turn out when `C[C@@]1(c2cc(-c3cncnc3)c(F)cc2F)CCSC(N)=N1` was run?
A: 36.4%

Q: How did the “percentage of GFP+” value turn out when `CCCOc1ccc(C(=O)OCCN(CC)CC)cc1N` [Proparacaine] was run?
A: 37.1%

Q: For `O=C(O)CCNC(=O)c1ccccc1` [Betamipron], which “percentage of GFP+” value is on record?
A: 46%

Q: How did the “percentage of GFP+” value turn out when `O=C(O)CCCc1c[nH]c2ccccc12` [3-Indolebutyric Acid] was run?
A: 48.2%

Q: With `O=C(O)c1cc(-c2ccccc2)nc2ccccc12` [Cinchophen] as the compound, how does the “percentage of GFP+” value read?
A: 46.7%

Q: How did the “percentage of GFP+” value turn out when `CC(C)c1ccccc1Cc1cc(C(=O)Nc2ccc(S(=O)(=O)c3ccccc3C(C)(C)C)cc2)c(O)c(O)c1O` was run?
A: 16.4% (active)

Q: How did the “percentage of GFP+” value turn out when `CCC[C@H](NC(=O)/C(C#N)=C/c1cccc(Br)n1)c1ccccc1` [Degrasyn] was run?
A: 13.1% (active)

Q: `COc1ccc2cccc(CCNC(C)=O)c2c1` [Agomelatine] was tested. Which “percentage of GFP+” value did it give?
A: 39.1%

Q: For `OC1(c2ccc(Cl)c(C(F)(F)F)c2)CCN(CCCC(c2ccc(F)cc2)c2ccc(F)cc2)CC1` [Penfluridol], which “percentage of GFP+” value is on record?
A: 55.9%

Q: For `CC/C(=C(\c1ccccc1)c1ccc(OCCN(C)C)cc1)c1ccccc1` [Tamoxifen], which “percentage of GFP+” value is on record?
A: 34.9%

Q: With `Cc1nc2n(c(=O)c1CCN1CCC(c3noc4cc(F)ccc34)CC1)CCCC2` [Risperidone] as the compound, how does the “percentage of GFP+” value read?
A: 42.6%

Q: For `COc1cc([C@@H]2c3cc4c(cc3[C@@H](O[C@@H]3O[C@@H]5CO[C@@H](C)O[C@H]5[C@H](O)[C@H]3O)[C@H]3COC(=O)[C@H]23)OCO4)cc(OC)c1O` [Etoposide], which “percentage of GFP+” value is on record?
A: 19.3% (active)

Q: `Nc1cccc2c1CN(C1CCC(=O)NC1=O)C2=O` (configuration not stated) [Lenalidomide] was tested. Which “percentage of GFP+” value did it give?
A: 46%

Q: With `CC(C)c1cc(C(C)C)c(CC(=O)NS(=O)(=O)Oc2c(C(C)C)cccc2C(C)C)c(C(C)C)c1` [Avasimibe] as the compound, how does the “percentage of GFP+” value read?
A: 53.1%

Q: Which “percentage of GFP+” value does the source give for `COc1cc2nc(N3CCN(C(=O)C4COc5ccccc5O4)CC3)nc(N)c2cc1OC` (configuration not stated) [Doxazosin] here?
A: 44.1%

Q: Which “percentage of GFP+” value does the source give for `Cc1cc(C#N)cc(C)c1Oc1nc(Nc2ccc(C#N)cc2)nc(N)c1Br` [Etravirine] here?
A: 35%

Q: How did the “percentage of GFP+” value turn out when `CCN(CC)CCCC(C)Nc1c2ccc(Cl)cc2nc2ccc(OC)cc12` (configuration not stated) [Quinacrine] was run?
A: 46.6%

Q: How did the “percentage of GFP+” value turn out when `Cn1c(=O)n(-c2ccc(C(C)(C)C#N)cc2)c2c3cc(-c4cnc5ccccc5c4)ccc3ncc21` [Dactolisib] was run?
A: 36%

Q: `C#Cc1cccc(Nc2ncnc3cc(OC)c(OCCCCCCC(=O)NO)cc23)c1` was tested. Which “percentage of GFP+” value did it give?
A: 37.4%

Q: With `CNC(=O)c1cc(Oc2ccc(NC(=O)Nc3cc(C(C)(C)C)nn3-c3ccc4ncccc4c3)c(F)c2)ccn1` [Rebastinib] as the compound, how does the “percentage of GFP+” value read?
A: 39.9%

Q: Which “percentage of GFP+” value does the source give for `Cc1[nH]c2ccccc2c1CCNCc1ccc(/C=C/C(=O)NO)cc1` [Panobinostat] here?
A: 2.9% (active)

Q: For `O=C(O)C[C@H](O)C[C@H](O)/C=C/c1c(C2CC2)nc2ccccc2c1-c1ccc(F)cc1` [Pitavastatin Calcium], which “percentage of GFP+” value is on record?
A: 22.1%

Q: How did the “percentage of GFP+” value turn out when `CC(C)(C#N)c1cc(Cn2cncn2)cc(C(C)(C)C#N)c1` [Anastrozole] was run?
A: 45.5%

Q: With `CCCCCCCCCC(=O)N[C@@H](Cc1c[nH]c2ccccc12)C(=O)N[C@H](CC(N)=O)C(=O)N[C@@H](CC(=O)O)C(=O)N[C@@H]1C(=O)NCC(=O)N[C@H](CCCN)C(=O)N[C@@H](CC(=O)O)C(=O)N[C@@H](C)C(=O)N[C@@H](CC(=O)O)C(=O)NCC(=O)N[C@H](CO)C(=O)N[C@@H]([C@@H](C)CC(=O)O)C(=O)N[C@@H](CC(=O)c2ccccc2N)C(=O)O[C@@H]1C` [Daptomycin] as the compound, how does the “percentage of GFP+” value read?
A: 37.2%

Q: `COc1c(C)cnc(Cn2cnc3c(Cl)nc(N)nc32)c1C` was tested. Which “percentage of GFP+” value did it give?
A: 7.81% (active)

Q: Which “percentage of GFP+” value does the source give for `C#Cc1cccc(Nc2ncnc3cc(OCCOC)c(OCCO)cc23)c1` here?
A: 54.2%

Q: With `Cn1cnc2c(F)c(Nc3ccc(Br)cc3F)c(C(=O)NOCCO)cc21` as the compound, how does the “percentage of GFP+” value read?
A: 44.7%

Q: With `CNCC[C@H](Oc1cccc2ccccc12)c1cccs1` [Duloxetine] as the compound, how does the “percentage of GFP+” value read?
A: 33.8%

Q: Which “percentage of GFP+” value does the source give for `COc1cc(/C=C/C(=O)/C=C(O)/C=C/c2ccc(O)c(OC)c2)ccc1O` here?
A: 38.1%

Q: Which “percentage of GFP+” value does the source give for `CCN(Cc1ccncc1)C(=O)C(CO)c1ccccc1` (configuration not stated) [Tropicamide] here?
A: 49.3%

Q: For `O=C(/C=C/c1ccc(CN(CCO)CCc2c[nH]c3ccccc23)cc1)NO` [Dacinostat], which “percentage of GFP+” value is on record?
A: 4.88% (active)

Q: With `CCNC1=N[C@@H]2[C@@H](O)[C@H](O)[C@@H](CO)O[C@@H]2S1` [Thiamet G] as the compound, how does the “percentage of GFP+” value read?
A: 56.9%

Q: How did the “percentage of GFP+” value turn out when `CC[C@H](/C=C/[C@@H](C)[C@@H]1CC[C@H]2[C@@H]3CC=C4C[C@@H](O)CC[C@]4(C)[C@@H]3CC[C@@]21C)C(C)C` [Stigmasterol] was run?
A: 44.8%
